Consider 47 molecules from PubChem BioAssay AID2685 (National Center for Advancing Translational Sciences (NCATS), 2010).

The whole screen tested about 320,000 compounds, of which about 2,100 (0.66%) were called active. Roughly 53% stayed inconclusive and do not appear here. Calls come from the whole dose curve; as a rule, active = well fitted inhibition curve with a large enough effect in the signal ratio, with a control signal flat (not every such curve was filed as active); inconclusive = small, poorly fitted or top-dose-only effect, or effect the other way, or a change in a side signal; inactive = flat fitted curve, though single readings scatter; the % refers to the signal ratio. The list comes from a sample in which actives are over-represented; it also holds similar structures and randomly drawn compounds.
Potency is the fitted concentration of half-maximal effect.

The nature of the experiment: qHTS Assay for Lipid Storage Modulators in Drosophila S3 Cells.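 For cell number change: cells counted by Cell Tracker Red CMTPX staining in the red channel.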 The note with it: BODIPY lipid droplet fluorescence, 18-24 h, cells fed with added oleic acid; cell number change: measured here: cell count max response; series mostly up to 46.1 µM. The method in brief: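 Drosophila S3 cells got compounds at several concentrations plus oleic acid (400 uM solution). Laser-scanning cytometry with 488 nm excitation read lipid droplets at 500-530 nm and cells at 575-640 nm. Percent activity was relative to 20 uM Triacsin C.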
As to `Cn1c(SCC(=O)N2CCc3ccccc3C2)nnc1-c1ccncc1`, the Potency entry is “inactive” and the cell number change was 6.69%.

As to `O=c1ccc(-c2ccc(S(=O)(=O)N3CCN(c4cccc(Cl)c4)CC3)o2)n[nH]1`, the Potency result is “inactive” and the cell number change is 7.08%.

In the case of `CCC1C(=O)N=C(SCC(=O)Nc2ccc(S(N)(=O)=O)cc2)NC1=O` (stereo not given), the Potency is 6.51 µM (active) and the cell number change is -37.4%.

On to `CNc1cc([N+](=O)[O-])ccc1N/C=C/C(=O)c1cccs1`, for which the Potency result was “inactive” and the cell number change came out at -14.6%.

As to `CCN(CC)S(=O)(=O)c1ccc(N2CCCC2)c(NS(=O)(=O)c2ccc(OC)cc2)c1`, the Potency entry was “inactive” and the cell number change was determined as 10.1%.

`C=CCn1c(=N)n(CC(=O)OCC)c2ccccc21`: the Potency result is “inactive” and the cell number change was 2.48%.

As for `O=C(CN(C(=O)c1csnn1)c1cccc(Cl)c1)NCCc1ccccc1`, the Potency entry is “inactive” and the cell number change is 12.4%.

With `COc1ccc(CN2CCN(C)CC2)cc1OCc1ccccc1`, the Potency is 18.4 µM (active) and the cell number change is -3.92%.

Take `NC(=O)C1CCN(C(=O)CSc2nc3ccccc3s2)CC1`: the Potency was 16.4 µM (active) and the cell number change is 5.89%.

As for `CCOC(=O)COc1ccc(Br)cc1/C=C1\SC(N)=NC1=O`, the Potency is 5.8 µM (active) and the cell number change is -21.5%.

As for `CC1CCN(C(=O)CN(Cc2ccc(F)cc2)S(C)(=O)=O)CC1`, the Potency result is “inactive” and the cell number change is -15.4%.

`CCN(c1ccccc1)S(=O)(=O)c1c[nH]c2ccc([N+](=O)[O-])cc12`: the Potency is 5.8 µM (active) and the cell number change is -8.56%.

In the case of `S=C(NC1CC1)N1CCCc2ccccc21`, the Potency entry is “inactive”.

Regarding `O=C(NC1=NCCS1)c1cccc(NC(=O)c2ccco2)c1`, the Potency result was “inactive”.

On to `CCOCCCNC(=O)c1ccc2c(c1)N=C(CC)c1cc(Br)ccc1S2`, for which the Potency result was “inactive” and the cell number change turned out to be 13.2%.

Turning to `CC1=NOC(=O)/C1=C/c1ccc(N(C)C)cc1`, the Potency result was “inactive” and the cell number change is -16.6%.

Consider `O=C1Nc2ccc(Br)cc2C1(O)c1ccccc1` (stereo not given), for which the Potency entry is “inactive” and the cell number change was 20.9%.

For the molecule `CC(C)CNC(=O)CSc1nnc(-c2ccccn2)n1Cc1ccccc1`, the Potency entry was “inactive” and the cell number change worked out at -1.23%.

Consider `CCC1CN(C(=O)N2CCC(C(=O)NCCc3ccccc3)CC2)c2ccccc2O1` (stereo not given), for which the Potency result is “inactive” and the cell number change is -2.95%.

For `CC(C)c1ccc(NC2CCCN(C(=O)c3ccccc3-c3ncc[nH]3)C2)cc1` (stereo not given), the Potency entry is “inactive” and the cell number change came out at -18.8%.

In the case of `COc1ccc(CN2CC(C(=O)NCCc3ccc(C)cc3)CC2=O)cc1` (stereo not given), the Potency entry was “inactive” and the cell number change came to 1.29%.

For `CCCC[C@@H]1CNC(=O)C(=O)N1CCc1cc(C(F)(F)F)cc(C(F)(F)F)c1`, the Potency result was “inactive” and the cell number change was 3.93%.

Consider `Cc1ccc(-c2nc(NC(=O)c3nn(C)cc3[N+](=O)[O-])sc2C)cc1`, for which the Potency entry was “inactive” and the cell number change was 27.2%.

Regarding `CC(=O)NC1=NN(C(C)=O)C(C)(CS(=O)(=O)c2ccc(Cl)cc2)S1` (stereo not given), the Potency entry was “inactive” and the cell number change is -3.99%.

On to `O=S(=O)(c1ccc(Cl)cc1)c1cnc2ccccc2n1`, for which the Potency is 29.1 µM (active) and the cell number change came out at -118%.

As to `COc1cc(CN2CCC(Cc3ccccc3)CC2)c([N+](=O)[O-])cc1OC`, the Potency result was “inactive” and the cell number change was 21.3%.

In the case of `Cc1ccc(S(=O)(=O)N2CCOCC2)cc1NC(=O)COC(=O)CCC(=O)c1ccc(F)cc1`, the Potency entry was “inactive” and the cell number change stood at 14.2%.

With `CCOC(=O)c1c(NC(=O)C2CC2)sc2c1CC(C)(C)OC2`, the Potency entry is “inactive” and the cell number change was 0.857%.

`O=C(COC(=O)c1ccccn1)Nc1c(Cl)cccc1Cl`: the Potency is 16.4 µM (active) and the cell number change came out at -5.33%.

Regarding `O=C(Nc1cccc(C(F)(F)F)c1)c1cccnc1N1CCCC1`, the Potency entry was “inactive”.

`CCNS(=O)(=O)c1ccc(C(=O)OCc2cc(=O)oc3cc(OC)ccc23)cc1`: the Potency entry was “inactive” and the cell number change was found to be 12.6%.

With `O=C(Cc1ccccc1)NCC(=O)OCC(=O)c1cccc([N+](=O)[O-])c1`, the Potency entry is “inactive” and the cell number change is 9.41%.

For `Cc1cccc(-c2nc(CN3CCCC(C(=O)NC4CCCCCC4)C3)c(C)o2)c1` (stereo not given), the Potency entry is “inactive” and the cell number change was 2.33%.

`COc1ccc([N+](=O)[O-])cc1NC(=O)CSc1nc(C)c(C)c(C)n1`: the Potency entry is “inactive” and the cell number change is 1.59%.

As to `CC(C)c1c(C(=O)N/N=C/c2cccc(OCc3ccc(F)cc3)c2)nnn1-c1nonc1N`, the Potency entry was “inactive” and the cell number change was 11.8%.

As for `COc1ccccc1NS(=O)(=O)c1ccc2oc(SCc3ccc(F)cc3)nc2c1`, the Potency entry is “inactive” and the cell number change was -19.8%.

Regarding `O=C(Cn1c2ccccc2c2nc3n(c(=O)c21)CCS3)N1CCCC1`, the Potency entry was “inactive” and the cell number change was -22.8%.

In the case of `c1ccc(-c2cncnc2)cc1`, the Potency result is “inactive” and the cell number change was found to be -19.5%.

As for `O=C(CSc1nnc(-c2ccco2)n1-c1ccccc1)N1CCOCC1`, the Potency entry is “inactive”.

For the molecule `O=C(c1cc(COc2ccc(F)cc2Cl)on1)N1CCCC(OCc2cccnc2)C1` (stereo not given), the Potency result is “inactive” and the cell number change is -4.29%.

For `N#CCOc1ccccc1/C=C/c1nc2ccccc2c(=O)[nH]1`, the Potency was 0.82 µM (active) and the cell number change was 5.41%.

On to `COc1ccc(OCc2nnc(SCC(=O)NC3CC3)n2C)cc1`, for which the Potency result was “inactive” and the cell number change was 16.2%.

Regarding `Cc1cc(=O)[nH]c(SCC(=O)Nc2nc3c(s2)CCCC3)n1`, the Potency result was “inactive” and the cell number change worked out at 12.9%.

On to `Cc1n[nH]c(C)c1C(=O)CC1(O)C(=O)N(CCc2ccccc2)c2ccc(Br)cc21` (stereo not given), for which the Potency entry is “inactive” and the cell number change was 12.8%.

As for `COCCCN(C(=O)c1ccccc1)c1nc(-c2ccc(OC)cc2)cs1`, the Potency was 9.2 µM (active) and the cell number change was 5.82%.

In the case of `CN(Cc1ccccc1)S(=O)(=O)c1cccs1`, the Potency result is “inactive” and the cell number change was 5.69%.

Turning to `COc1cc(NC(=O)c2ccco2)c(C(=O)O)cc1OC`, the Potency entry was “inactive” and the cell number change worked out at 5.35%.
